Source: PubChem BioAssay
Several values for one entry are separate records, joined by “and”; a condition that tells them apart may be missing. Equal entries are not always repeated. Activity calls are given as the source filed them.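 Rule for the calls, unless noted: active = z-score of at least 1.8 in each of two replicates, scored against plate mean and spread of sample wells; inactive = the rest.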

What was measured:
[1] = P. berghei load reduction in hepatocytes – cell-based, HepG2, luciferase luminescence, HepG2 viability, primary screen (AID 624349; in the data active = parasite load remaining mostly below about 12%, no sharp cut-off; inactive = mostly above about 10%;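 note: 100% = mean of DMSO negative control wells on the same plate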); details: P. berghei liver stage in HepG2, luciferase luminescence, concentration not given here; parasite load remaining: stronger effect = lower value; viability: measured here: HepG2 viability without parasites
[2] = Wnt pathway potentiators raising nuclear beta-catenin – imaging, WNT3A-conditioned medium, mouse C2C12, NPC library, primary screen (AID 1117326; in the data active = nuclear beta-catenin stimulation mostly above about 4.2%, no sharp cut-off; inactive = mostly below about 10%); details: stronger effect = higher value
[3] = stimulators of insulin release from INS-1E, primary screen, cell-based, 5 mM glucose, NPC library (AID 1117329;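 active = compound raises insulin release from rat beta cells at 5 mM glucose, no numeric limit stated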); details: rat INS-1E insulin secretion, at 10 µM, stronger effect = higher value
[4] = growth inhibition of GSK3B-pretreated HCT116 cells – cell-based, CellTiter-Glo, 0.2 to 20 µM (AID 1117336;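 active = compounds lowering colon cancer cell viability after pretreatment blocking the GSK3B kinase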); details: HCT116 viability after GSK3B inhibitor, at 20 µM, stronger effect = higher value
[5] = inhibition of endothelial tube formation, primary screen, imaging, VEGF stimulated, CD31 staining, tube area, NPC library (AID 1117340;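 active = compound that reduces growth-factor-driven endothelial tube area in a mixed cell culture, no cutoff stated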); details: VEGF-stimulated ADSC/ECFC co-culture, at 10 µM, stronger effect = higher value
[6] = GLP1 release stimulators, primary, NCI-H716, NPC library (AID 1117341;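 active = compound raises GLP1 secretion from the human gut endocrine cells, with no numeric limit stated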); details: NCI-H716 cells, at 10 µM, stronger effect = higher value
[7] = HCT116 colon cancer cell growth inhibition, primary screen, CellTiter-Glo luminescence, NPC library (AID 1117342;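 active = compounds that lower survival of HCT116 colon cancer cells in the luminescence readout, no numeric limit stated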); details: at 20 µM (top of the series)
[8] = reduced SW480 viability measured with CellTiter-Glo, NPC library, primary (AID 1117343;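 active = compounds that lower viability of the colon cancer cells in the luminescence readout, with no numeric limit stated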); details: CellTiter-Glo luminescence; at 20 µM (top of the series)
[9] = NPC library primary testing for decreased DLD-1 cell viability via CellTiter-Glo (AID 1117346;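 active = compounds that lower survival of DLD-1 colon cancer cells in the luminescence readout, no cutoff given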); details: DLD-1 viability, CellTiter-Glo luminescence; at 20 µM (top of the series)
[10] = viability loss with induced miR-34 in A549 – imaging, A549 dox-inducible miR-34, nuclei and caspase counts, primary screen (AID 1347080;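 active = compounds whose cell count with miR-34 switched on is under 0.7 times the count with it off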); details: A549 miR-34 inducible, Hoechst nuclei count, 48 h
[11] = galactose survival enhancers in mitochondrial complex I cybrids – cell-based, galactose medium, ATP luminescence, primary screen (AID 1645843); details: complex I mutant cybrid cells, 72 h, stronger effect = higher value;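 note: positive z means more ATP and so rescue of galactose-driven cybrid death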
[12] = yeast 75Q aggregation reduction – 75Q-TubU reporter (AID 1593); details: Yeast 75Q polyglutamine aggregation reporter
[13] = blockers of cytochrome c efflux from mitochondria – biochemical, purified mitochondria (AID 1603); details: stronger effect = lower value;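 note: mouse liver mitochondria challenged with calcium chloride; signal normalized to the plate average as 100%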
[14] = polyglutamine aggregate formation blockers (AID 1604); details: polyglutamine-induced protein aggregation inhibition assay; stronger effect = higher value; tested at 2.5 µM
[15] = EMT-state selective cytotoxicity in co-culture – imaging, PC-3E GFP, TEM4-18 mCherry, primary screen (AID 1345086;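 active = compounds killing one labelled cell type while sparing the other, by normalised counts and ratio limits, not self-fluorescent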;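 for all read-outs here: cells exposed to compound for 72 h before imaging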;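 for red/green cell ratio (normalised): normalised mesenchymal count divided by normalised epithelial count so high means epithelial killing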); details: PC-3E GFP / TEM4-18 mCherry co-culture, imaging cell counts, at 1 µM; for red/green cell ratio (normalised): actives lie on both sides
[16] = tested on: Aerobactin synthetase IucA (Klebsiella pneumoniae hvKP1); test: IucA enzyme inhibition, primary screen, biochemical, Spectrum library (AID 1346200; call rule not given here;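 note: 100% = wells without compound and 0% = wells lacking enzyme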); details: malachite green pyrophosphate, A620, at 8 µM, stronger effect = lower value
[17] = MELAS cybrid and Rieske KO viability enhancers – cell-based, MELAS cybrids, Rieske KO mouse fibroblasts, CellTiter-Glo, primary screen (AID 1508586;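 active = mean z-score across replicates of 1.96 or higher in either the MELAS or the Rieske mutant cell line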;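 note: z relative to plate mean and SD of compound and empty wells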); details: low glucose
[18] = molecular target: NAD(+) hydrolase SARM1 (Homo sapiens) (UniProt Q6SZW1); test: blocking NAD cleavage by SARM1 SAM-TIR – cell lysate, NAD-Glo luminescence (AID 1508614;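 active = compound whose remaining NAD level is above about 45 nM, limit read from the data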;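 note: higher remaining NAD means stronger inhibition of SARM1 NADase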); details: SAM-TIR HEK293T lysate NADase, at 1 µM, stronger effect = higher value
[19] = molecular target: Mitogen-activated protein kinase 7 (Homo sapiens) (UniProt Q13164); test: Gal4-ERK5 driven luciferase induction – cell-based, HTS, primary screen (AID 1508626;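 active = luciferase signal above three times the same-plate solvent-only control wells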;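 note: luciferase driven by Gal4-ERK5 fusion binding five Gal4 sites before minimal TATA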); details: HeLa Gal4-ERK5 transactivation, 18 h, at 5 µM, stronger effect = higher value
[20] = molecular target: 6-phosphogluconate dehydrogenase, decarboxylating (Homo sapiens) (UniProt P52209); test: inhibition of human phosphogluconate dehydrogenase – biochemical, recombinant enzyme, NADPH absorbance, primary screen (AID 1159550;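 active = at least 20% inhibition of 6-phosphogluconate dehydrogenase activity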); details: recombinant 6PGD, NADPH absorbance 341 nm; at 10 µM; stronger effect = higher value
[21] = measured here: relative caspase fold change +Dox/-Dox
[22] = measured here: total cells with miR-34 induction, stronger effect = lower value
[23] = measured here: total cells without miR-34 induction
[24] = measured here: epithelial PC-3E GFP cell survival
[25] = measured here: mesenchymal TEM4-18 mCherry cell survival
[26] = MELAS cybrid survival, CellTiter-Glo 48 h, stronger effect = higher value
[27] = Rieske KO mouse fibroblast survival, CellTiter-Glo 72 h

Mitogen-activated protein kinase 7 (Homo sapiens), sequence (Q13164 whole entry, looked up, the tested form may be a part): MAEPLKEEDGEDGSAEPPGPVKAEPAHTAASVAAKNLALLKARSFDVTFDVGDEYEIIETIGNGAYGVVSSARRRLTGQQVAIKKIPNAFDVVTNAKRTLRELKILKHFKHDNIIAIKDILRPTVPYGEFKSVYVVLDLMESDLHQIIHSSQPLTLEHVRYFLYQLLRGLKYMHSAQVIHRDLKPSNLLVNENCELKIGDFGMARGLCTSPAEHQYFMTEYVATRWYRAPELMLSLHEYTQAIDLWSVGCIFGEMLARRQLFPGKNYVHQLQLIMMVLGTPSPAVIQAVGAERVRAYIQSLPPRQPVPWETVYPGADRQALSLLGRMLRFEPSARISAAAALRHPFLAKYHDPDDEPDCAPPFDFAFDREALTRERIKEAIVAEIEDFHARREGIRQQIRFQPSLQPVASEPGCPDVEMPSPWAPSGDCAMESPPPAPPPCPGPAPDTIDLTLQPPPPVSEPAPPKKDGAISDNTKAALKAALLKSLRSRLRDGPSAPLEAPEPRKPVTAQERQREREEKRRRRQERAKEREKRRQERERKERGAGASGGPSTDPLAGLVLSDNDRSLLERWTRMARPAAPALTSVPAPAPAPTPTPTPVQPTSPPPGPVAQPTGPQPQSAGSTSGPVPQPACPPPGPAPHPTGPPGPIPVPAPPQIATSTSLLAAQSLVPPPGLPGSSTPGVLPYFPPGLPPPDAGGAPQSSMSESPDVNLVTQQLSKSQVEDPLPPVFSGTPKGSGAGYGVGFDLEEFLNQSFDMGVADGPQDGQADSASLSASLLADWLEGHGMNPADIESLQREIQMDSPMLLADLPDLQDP
NAD(+) hydrolase SARM1 (Homo sapiens), sequence (Q6SZW1 whole entry, looked up, the tested form may be a part): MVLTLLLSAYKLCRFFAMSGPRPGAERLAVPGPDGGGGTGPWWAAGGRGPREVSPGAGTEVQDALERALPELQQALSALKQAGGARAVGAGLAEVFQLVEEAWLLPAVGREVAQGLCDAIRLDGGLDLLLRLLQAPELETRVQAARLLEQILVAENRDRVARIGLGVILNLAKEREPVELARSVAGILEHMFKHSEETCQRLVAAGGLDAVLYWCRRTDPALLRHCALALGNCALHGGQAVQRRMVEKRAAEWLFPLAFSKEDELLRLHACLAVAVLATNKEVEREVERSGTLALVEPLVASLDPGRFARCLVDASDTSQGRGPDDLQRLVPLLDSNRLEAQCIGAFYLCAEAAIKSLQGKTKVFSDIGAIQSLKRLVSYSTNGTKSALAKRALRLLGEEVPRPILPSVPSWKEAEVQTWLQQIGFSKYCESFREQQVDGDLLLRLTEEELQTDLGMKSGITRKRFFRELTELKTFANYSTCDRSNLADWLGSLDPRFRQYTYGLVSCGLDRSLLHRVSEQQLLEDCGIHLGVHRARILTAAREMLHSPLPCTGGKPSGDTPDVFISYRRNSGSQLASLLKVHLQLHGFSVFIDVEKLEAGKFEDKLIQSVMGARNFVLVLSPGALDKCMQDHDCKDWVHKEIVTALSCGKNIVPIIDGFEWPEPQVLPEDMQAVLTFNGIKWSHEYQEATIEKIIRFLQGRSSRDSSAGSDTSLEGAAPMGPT
6-phosphogluconate dehydrogenase, decarboxylating (Homo sapiens), sequence (P52209 whole entry, looked up): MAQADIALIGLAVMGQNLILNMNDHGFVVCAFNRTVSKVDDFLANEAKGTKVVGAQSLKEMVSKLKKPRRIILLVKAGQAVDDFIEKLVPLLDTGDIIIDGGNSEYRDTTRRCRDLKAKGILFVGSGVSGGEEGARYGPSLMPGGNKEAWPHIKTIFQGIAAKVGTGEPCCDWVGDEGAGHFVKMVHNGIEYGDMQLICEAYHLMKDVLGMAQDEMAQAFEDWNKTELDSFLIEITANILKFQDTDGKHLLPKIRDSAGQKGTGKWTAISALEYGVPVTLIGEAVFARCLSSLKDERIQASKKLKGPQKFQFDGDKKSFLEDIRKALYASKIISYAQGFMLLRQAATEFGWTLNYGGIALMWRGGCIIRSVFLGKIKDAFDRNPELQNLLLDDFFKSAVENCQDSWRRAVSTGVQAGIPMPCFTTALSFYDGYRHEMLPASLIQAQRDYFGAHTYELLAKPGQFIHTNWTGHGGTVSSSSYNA

Compound: CCN(CC)CCOC(=O)C(O)(c1ccccc1)c1ccccc1
- parasite load remaining [1]: 103% (inactive)
- viability [1]: 95.8%
- nuclear beta-catenin stimulation ([2]; at 10 µM): -0.3% (inactive)
- nuclear beta-catenin stimulation ([2]; stimulation, at 2 µM): -1.2%
- insulin secretion stimulation [3]: 4% (inactive)
- viability decrease [4]: -5.8% (inactive)
- tube area decrease [5]: -5.7% (inactive)
- GLP1 secretion stimulation [6]: 1% (inactive)
- inhibition of viability [7]: 1.8% (inactive)
- viability decrease (inhibition) [8]: -15.1% (inactive)
- viability decrease (inhibition) [9]: 2.6% (inactive)
- fold change ([10]; stronger effect = lower value): 1.01 (inactive)
- fold change [10, 21]: 1.6
- cell count [10, 22]: 10200
- cell count [10, 23]: 10100
- z-score [11]: 0.79 (inactive)

Compound: COc1ccc(C(=O)N2CCCC2=O)cc1
- score [12]: 0.89
- cytochrome c release ratio [13]: 0.98
- inhibition of aggregation [14]: 60.5%
- parasite load remaining [1]: 27.9% (inactive) and 46.2% (inactive)
- viability [1]: 90.5% and 108%
- nuclear beta-catenin stimulation ([2]; at 10 µM): 0.6% (inactive)
- nuclear beta-catenin stimulation ([2]; stimulation, at 2 µM): 1.5%
- insulin secretion stimulation [3]: -0.2% (inactive)
- viability decrease [4]: -7.2% (inactive)
- tube area decrease [5]: -6.9% (inactive)
- GLP1 secretion stimulation [6]: -1% (inactive)
- inhibition of viability [7]: -1% (inactive)
- viability decrease (inhibition) [8]: 8.2% (inactive)
- viability decrease (inhibition) [9]: 2.2% (inactive)
- red/green cell ratio (normalised) [15]: 1.03 (inactive)
- normalised cell number [15, 24]: 1.3
- normalised cell number [15, 25]: 1.35
- activity remaining [16]: 112% (inactive)
- z-score [17, 26]: 0.14 (inactive) and 0.301 (inactive) and -1.05 (inactive)
- z-score [17, 27]: 1 and 0.247 and -0.762
- remaining NAD [18]: 10 nM (inactive)
- luciferase signal [19]: 60 AU (inactive)
- z-score [11]: 0.545 (inactive) and 0.9 (inactive) and 0.65 (inactive)

Compound: C[N+]1(CCC(C(N)=O)(c2ccccc2)c2ccccc2)CCCCC1
- parasite load remaining [1]: 104% (inactive)
- viability [1]: 70.3%
- nuclear beta-catenin stimulation ([2]; at 10 µM): 0.3% (inactive)
- nuclear beta-catenin stimulation ([2]; stimulation, at 2 µM): 0.3%
- insulin secretion stimulation [3]: 0.55% (inactive)
- viability decrease [4]: 13.5% (inactive)
- tube area decrease [5]: -8.4% (inactive)
- GLP1 secretion stimulation [6]: 1.2% (inactive)
- inhibition of viability [7]: -21.6% (inactive)
- viability decrease (inhibition) [8]: -9.7% (inactive)
- viability decrease (inhibition) [9]: -24.2% (inactive)
- fold change ([10]; stronger effect = lower value): 0.846 (inactive)
- fold change [10, 21]: 2.2
- cell count [10, 22]: 8180
- cell count [10, 23]: 9670
- z-score [11]: 0.675 (inactive)

Compound: Nc1nc(N)nc(NC2CC2)n1
- nuclear beta-catenin stimulation ([2]; at 10 µM): 0.9% (inactive)
- nuclear beta-catenin stimulation ([2]; stimulation, at 2 µM): 2.8%
- insulin secretion stimulation [3]: -1.3% (inactive)
- viability decrease [4]: -16.8% (inactive)
- tube area decrease [5]: 5.4% (inactive)
- GLP1 secretion stimulation [6]: 2.4% (inactive)
- inhibition of viability [7]: 2.07% (inactive)
- viability decrease (inhibition) [8]: -5.7% (inactive)
- viability decrease (inhibition) [9]: -8.2% (inactive)
- red/green cell ratio (normalised) [15]: 0.97 (inactive)
- normalised cell number [15, 24]: 1
- normalised cell number [15, 25]: 0.96
- fold change ([10]; stronger effect = lower value): 0.94 (inactive) and 0.918 (inactive)
- fold change [10, 21]: 0.828 and 0.774
- cell count [10, 22]: 8490 and 8320
- cell count [10, 23]: 9030 and 9070
- z-score [17, 26]: -0.201 (inactive)
- z-score [17, 27]: -0.194
- remaining NAD [18]: 10 nM (inactive)

Compound: CC[C@@H](CO)NC(=O)[C@@H]1C=C2c3cccc4c3c(cn4C)C[C@H]2N(C)C1
- nuclear beta-catenin stimulation ([2]; at 10 µM): 3.3% (inactive)
- nuclear beta-catenin stimulation ([2]; stimulation, at 2 µM): 1.1%
- insulin secretion stimulation [3]: 2.6% (inactive)
- viability decrease [4]: 1% (inactive)
- tube area decrease [5]: -1.8% (inactive)
- GLP1 secretion stimulation [6]: 0.1% (inactive)
- inhibition of viability [7]: 9.4% (inactive)
- viability decrease (inhibition) [8]: 16% (inactive)
- viability decrease (inhibition) [9]: 5.6% (inactive)
- red/green cell ratio (normalised) [15]: 0.99 (inactive)
- normalised cell number [15, 24]: 0.96
- normalised cell number [15, 25]: 0.95
- z-score [17, 26]: -0.563 (inactive)
- z-score [17, 27]: -1.27
- remaining NAD [18]: 10 nM (inactive)
- z-score [11]: 0.19 (inactive) and -0.69 (inactive) and -0.15 (inactive)

Compound: CC1Sc2c(C(=O)O)c(=O)c3cc(F)c(N4CCNCC4)cc3n21 (stereo not given)
- nuclear beta-catenin stimulation ([2]; at 10 µM): -0.2% (inactive)
- nuclear beta-catenin stimulation ([2]; stimulation, at 2 µM): 2.5%
- insulin secretion stimulation [3]: 1.4% (inactive)
- viability decrease [4]: 43.4% (inactive)
- tube area decrease [5]: -8.5% (inactive)
- GLP1 secretion stimulation [6]: 2.3% (inactive)
- inhibition of viability [7]: 50.6% (active)
- viability decrease (inhibition) [8]: 40.9% (inactive)
- viability decrease (inhibition) [9]: 40.8% (inactive)
- red/green cell ratio (normalised) ([15]; counts scaled to control wells, 1 = unselective): 1.16 (inactive)
- normalised cell number [15, 24]: 1
- normalised cell number [15, 25]: 1.16

Compound: CC(C)c1cccc(C(C)C)c1O
- nuclear beta-catenin stimulation ([2]; at 10 µM): 1.6% (inactive)
- nuclear beta-catenin stimulation ([2]; stimulation, at 2 µM): 2.2%
- insulin secretion stimulation [3]: 0.6% (inactive)
- viability decrease [4]: 83.9% (active)
- tube area decrease [5]: 31% (inactive)
- GLP1 secretion stimulation [6]: -1.8% (inactive)
- inhibition of viability [7]: 88.2% (active)
- viability decrease (inhibition) [8]: 102% (active)
- viability decrease (inhibition) [9]: 100% (active)
- red/green cell ratio (normalised) [15]: 1.01 (inactive)
- normalised cell number [15, 24]: 1.17
- normalised cell number [15, 25]: 1.17
- activity remaining [16]: 114% (inactive)
- z-score [17, 26]: 0.836 (inactive) and -0.252 (inactive)
- z-score [17, 27]: -0.371 and -1.34
- remaining NAD [18]: 10 nM (inactive)
- luciferase signal [19]: 40 AU (inactive)
- z-score [11]: 0.08 (inactive) and -0.35 (inactive) and 0.505 (inactive)

Compound: NC(=O)OCCCc1ccccc1
- parasite load remaining [1]: 136% (inactive)
- viability [1]: 89.7%
- nuclear beta-catenin stimulation ([2]; at 10 µM): 0.8% (inactive)
- nuclear beta-catenin stimulation ([2]; stimulation, at 2 µM): 0.3%
- insulin secretion stimulation [3]: -2.9% (inactive)
- viability decrease [4]: -9.45% (inactive)
- tube area decrease [5]: 18% (inactive)
- GLP1 secretion stimulation [6]: 0.9% (inactive)
- inhibition of viability [7]: 4.5% (inactive)
- viability decrease (inhibition) [8]: -4.9% (inactive)
- viability decrease (inhibition) [9]: -16.8% (inactive)
- fold change ([10]; stronger effect = lower value): 0.887 (inactive)
- fold change [10, 21]: 1.34
- cell count [10, 22]: 9650
- cell count [10, 23]: 10900
- z-score [17, 26]: -0.606 (inactive)
- z-score [17, 27]: -0.33
- z-score [11]: 0.64 (inactive)

Compound: Nc1ccc([As](=O)(O)O)cc1
- parasite load remaining [1]: 57.3% (inactive)
- viability [1]: 124%
- nuclear beta-catenin stimulation ([2]; at 10 µM): 1.1% (inactive)
- nuclear beta-catenin stimulation ([2]; stimulation, at 2 µM): 0.8%
- insulin secretion stimulation [3]: -1.7% (inactive)
- viability decrease [4]: -4.2% (inactive)
- tube area decrease [5]: -12.5% (inactive)
- GLP1 secretion stimulation [6]: 0.9% (inactive)
- inhibition of viability [7]: 26% (inactive)
- viability decrease (inhibition) [8]: 2.1% (inactive)
- viability decrease (inhibition) [9]: -7.6% (inactive)
- red/green cell ratio (normalised) [15]: 0.96 (inactive)
- normalised cell number [15, 24]: 1.12
- normalised cell number [15, 25]: 1.07
- activity remaining [16]: 117% (inactive)
- fold change ([10]; stronger effect = lower value): 0.904 (inactive)
- fold change [10, 21]: 4.85
- cell count [10, 22]: 12200
- cell count [10, 23]: 13500
- remaining NAD [18]: 10 nM (inactive)
- luciferase signal [19]: 48 AU (inactive)

Compound: Clc1ccc(C(c2ccc(Cl)cc2)C(Cl)(Cl)Cl)cc1
- nuclear beta-catenin stimulation ([2]; at 10 µM): 0.9% (inactive)
- nuclear beta-catenin stimulation ([2]; stimulation, at 2 µM): -0.7%
- insulin secretion stimulation [3]: 2.7% (inactive)
- viability decrease [4]: 94.4% (active)
- tube area decrease [5]: 18.6% (inactive)
- GLP1 secretion stimulation [6]: 2.8% (inactive)
- inhibition of viability [7]: 73.4% (active)
- viability decrease (inhibition) [8]: 124% (active)
- viability decrease (inhibition) [9]: 84.5% (active)
- inhibition [20]: 4.6% (inactive)
- luciferase signal [19]: 48 AU (inactive)
